Data taken from PubChem BioAssay (NCATS).
Several values for one entry are separate records, joined by “and”; a condition that tells them apart may be missing. Equal entries are not always repeated. Records with an inconclusive call do not appear. Activity calls are given as the source filed them. Calls follow the shape of the dose curve; as a rule, active = well fitted inhibition curve with a large enough effect; inconclusive = small, poorly fitted or top-dose-only effect; inactive = flat fitted curve, though single readings scatter.

What was measured:
GB4 = experiment: qHTS profiling for inhibitors of Plasmodium falciparum proliferation (AID 504749); conditions: P. falciparum in erythrocytes, SYBR Green DNA, 72 h; series mostly up to 28.7 µM
In short: (§1)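 Quantitative HTS: compounds pinned into medium, infected erythrocytes added (0.3% parasitemia, 2.5% hematocrit), 72 h culture at 37 C under 5% CO2. Saponin/Triton lysis with SYBR Green I, overnight RT, then fluorescence read.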

HB3 = experiment: as above; conditions: P. falciparum in erythrocytes, SYBR Green DNA, 72 h; series mostly up to 28.7 µM
In short: as §1

ICS = experiment: as above; conditions: P. falciparum in erythrocytes, SYBR Green DNA, 72 h; series mostly up to 28.7 µM
In short: as §1

JCK = experiment: as above; conditions: P. falciparum in erythrocytes, SYBR Green DNA, 72 h; series mostly up to 28.7 µM
In short: as §1

N140 = experiment: as above; conditions: P. falciparum in erythrocytes, SYBR Green DNA, 72 h; series mostly up to 28.7 µM
In short: as §1

P93_24 = experiment: as above; conditions: P. falciparum in erythrocytes, SYBR Green DNA, 72 h; series mostly up to 28.7 µM
In short: as §1

P94_40 = experiment: as above; conditions: P. falciparum in erythrocytes, SYBR Green DNA, 72 h; series mostly up to 28.7 µM
In short: as §1

PAD = experiment: as above; conditions: P. falciparum in erythrocytes, SYBR Green DNA, 72 h; series mostly up to 28.7 µM
In short: as §1

PC15 = experiment: as above; conditions: P. falciparum in erythrocytes, SYBR Green DNA, 72 h; series mostly up to 28.7 µM
In short: as §1

PC26 = experiment: as above; conditions: P. falciparum in erythrocytes, SYBR Green DNA, 72 h; series mostly up to 28.7 µM
In short: as §1

PC49 = experiment: as above; conditions: P. falciparum in erythrocytes, SYBR Green DNA, 72 h; series mostly up to 28.7 µM
In short: as §1

SC27B = experiment: as above; conditions: P. falciparum in erythrocytes, SYBR Green DNA, 72 h; series mostly up to 28.7 µM
In short: as §1

TAB113 = experiment: as above; conditions: P. falciparum in erythrocytes, SYBR Green DNA, 72 h; series mostly up to 28.7 µM
In short: as §1

TAB165 = experiment: as above; conditions: P. falciparum in erythrocytes, SYBR Green DNA, 72 h; series mostly up to 28.7 µM
In short: as §1

W2 = experiment: as above; conditions: P. falciparum in erythrocytes, SYBR Green DNA, 72 h; series mostly up to 28.7 µM
In short: as §1

TAB109 = experiment: as above; conditions: P. falciparum in erythrocytes, SYBR Green DNA, 72 h; series mostly up to 28.7 µM
In short: as §1

KB-3-1 = experiment: Cytotoxic Profiling of Annotated Libraries Using Quantitative High-Throughput Screening (AID 1296008); conditions: Five cell lines viability, CellTiter-Glo ATP luminescence, 48-72 h; max response: active compounds read low; as to max response: % is scaled to controls: 0 for no effect and ±100 for the full control effect
In short: (§2)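 Compounds were pin-transferred onto cells and incubated 48 or 72 hr at 37 degree Celsius, 95% humidity. CellTiter-Glo was added, plates sat 10 min at room temperature, then ATP-coupled luminescence was imaged as the viability read-out.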

HaCat = experiment: as above; conditions: Five cell lines viability, CellTiter-Glo ATP luminescence, 48-72 h; max response: active compounds read low
In short: as §2
Also: nearly all actives have a fitted effect of over 60% in size.
Potency is read from the fitted curve at half-maximal effect.

CC1OC1P(=O)(O)O (stereo unspecified)
inactive: Potency (GB4) | Potency (HB3) | Potency (ICS) | Potency (JCK) | Potency (N140) | Potency (P93_24) | Potency (P94_40) | Potency (PAD) | Potency (PC15) | Potency (PC26) | Potency (PC49) | Potency (SC27B) | Potency (TAB113) | Potency (TAB165) | Potency (W2)

CCCCC[C@H](O)/C=C/[C@@H]1[C@@H](C/C=C\CCCC(=O)O)[C@@H](O)C[C@H]1O
inactive: Potency (GB4) | Potency (HB3) | Potency (ICS) | Potency (JCK) | Potency (N140) | Potency (P93_24) | Potency (P94_40) | Potency (PAD) | Potency (PC15) | Potency (PC49) | Potency (SC27B) | Potency (TAB109) | Potency (TAB113) | Potency (TAB165) | Potency (W2) | max response (KB-3-1) 4.45% and 3.57%

CC(=O)[C@]1(O)Cc2c(O)c3c(c(O)c2[C@@H](O[C@H]2C[C@H](N)[C@H](O)[C@H](C)O2)C1)C(=O)c1c(O)cccc1C3=O
active: Potency (GB4) 4.78 µM | Potency (HB3) 7.94 µM | Potency (ICS) 2 µM | Potency (JCK) 11.2 µM | Potency (N140) 10 µM | Potency (P93_24) 7.94 µM | Potency (P94_40) 10 µM | Potency (PAD) 12.6 µM | Potency (PC15) 7.94 µM | Potency (PC49) 8.91 µM | Potency (SC27B) 12.6 µM | Potency (TAB109) 7.08 µM | Potency (TAB113) 7.08 µM | Potency (TAB165) 5.01 µM | Potency (W2) 4.26 µM | Potency (KB-3-1) 4.61 µM and 5.17 µM

C=CC(N)CCC(=O)O (stereo unspecified)
inactive: Potency (GB4) | Potency (HB3) | Potency (ICS) | Potency (JCK) | Potency (N140) | Potency (P93_24) | Potency (P94_40) | Potency (PAD) | Potency (PC15) | Potency (PC26) | Potency (PC49) | Potency (SC27B) | Potency (TAB109) | Potency (TAB113) | Potency (TAB165) | Potency (W2) | max response (KB-3-1) 3.37%

Cc1ccccc1CNc1ncnc2c1ncn2C1OC(CO)C(O)C1O (stereo unspecified)
inactive: Potency (GB4) | Potency (HB3) | Potency (ICS) | Potency (JCK) | Potency (N140) | Potency (P93_24) | Potency (P94_40) | Potency (PAD) | Potency (PC15) | Potency (PC26) | Potency (PC49) | Potency (SC27B) | Potency (TAB109) | Potency (TAB113) | Potency (TAB165) | Potency (W2)

NC(=O)C(c1ccccc1)(c1ccccc1)[C@@H]1CCN(CCc2ccc3c(c2)CCO3)C1
inactive: Potency (HB3) | Potency (JCK) | Potency (PAD)
active: Potency (ICS) 7.08 µM | Potency (W2) 1.69 µM

O=c1cc(-c2ccccc2)oc2ccccc12
active: Potency (HaCat) 34 µM | Potency (KB-3-1) 199 nM

CC[C@H]1OC(=O)[C@H](C)C(=O)[C@H](C)[C@@H](O[C@@H]2O[C@H](C)C[C@H](N(C)C)[C@H]2O)[C@](C)(OC)C[C@@H](C)C(=O)[C@H](C)[C@H]2N(CCCCn3cnc(-c4cccnc4)c3)C(=O)O[C@]12C
inactive: max response (KB-3-1) 6.09% and 49.1%

C#C[C@]1(O)CC[C@H]2[C@@H]3CCc4cc(O)ccc4[C@H]3CC[C@@]21C
active: Potency (HaCat) 4.73 µM
inactive: Potency (GB4) | Potency (HB3) | Potency (ICS) | Potency (JCK) | Potency (N140) | Potency (P93_24) | Potency (P94_40) | Potency (PAD) | Potency (PC15) | Potency (PC26) | Potency (PC49) | Potency (SC27B) | Potency (TAB109) | Potency (TAB113) | Potency (TAB165) | Potency (W2)

C[N+](C)(C)CCOP(=O)(O)OP(=O)([O-])OC[C@H]1O[C@@H](n2ccc(N)nc2=O)[C@H](O)[C@@H]1O
inactive: max response (KB-3-1) 10.6% and -5.11%

O=C1CN(/N=C/c2ccc(-c3ccc([N+](=O)[O-])cc3)o2)C(=O)N1
inactive: Potency (HB3) | Potency (ICS) | Potency (JCK) | Potency (N140) | Potency (P94_40) | Potency (PAD) | Potency (PC15) | Potency (SC27B) | Potency (TAB109) | Potency (TAB113) | Potency (TAB165) | Potency (W2)

CC1(C)C[C@@H]1C(=O)N/C(=C\CCCCSC[C@H](N)C(=O)O)C(=O)O
inactive: Potency (GB4) | Potency (HB3) | Potency (ICS) | Potency (JCK) | Potency (N140) | Potency (P93_24) | Potency (P94_40) | Potency (PAD) | Potency (PC15) | Potency (PC26) | Potency (PC49) | Potency (SC27B) | Potency (TAB109) | Potency (TAB113) | Potency (TAB165) | Potency (W2) | max response (KB-3-1) 4.27% and -2.38%

O=C(O)COc1ccc(C(=O)c2cccs2)c(Cl)c1Cl
inactive: Potency (GB4) | Potency (HB3) | Potency (ICS) | Potency (JCK) | Potency (N140) | Potency (P93_24) | Potency (P94_40) | Potency (PAD) | Potency (PC15) | Potency (PC26) | Potency (PC49) | Potency (SC27B) | Potency (TAB109) | Potency (TAB113) | Potency (TAB165) | Potency (W2) | max response (KB-3-1) -1.65% and 4.87%

C=CCN1C(=O)C(CC(C)C)NC1=S (stereo unspecified)
inactive: Potency (GB4) | Potency (HB3) | Potency (ICS) | Potency (JCK) | Potency (N140) | Potency (P93_24) | Potency (P94_40) | Potency (PAD) | Potency (PC15) | Potency (PC26) | Potency (PC49) | Potency (SC27B) | Potency (TAB109) | Potency (TAB113) | Potency (TAB165) | Potency (W2) | max response (KB-3-1) 11.7% and 6.26%

O=C(O)c1cc(O)c(O)c(O)c1
active: Potency (W2) 5.36 µM
inactive: Potency (HB3) | Potency (P94_40) | Potency (PAD) | Potency (PC15) | Potency (PC26) | Potency (PC49) | Potency (SC27B) | Potency (TAB109)

C=C(Nc1ccc(OCC)cc1)Nc1ccc(OCC)cc1
inactive: Potency (HB3) | Potency (ICS) | Potency (JCK) | Potency (N140) | Potency (P93_24) | Potency (P94_40) | Potency (PAD) | Potency (PC15) | Potency (PC26) | Potency (PC49) | Potency (SC27B) | Potency (TAB109) | Potency (TAB113) | Potency (TAB165) | max response (KB-3-1) -11.3% and -9.03%

O=C(O)[C@H](O)[C@@H](O)[C@H](O)[C@H](O)CO
inactive: Potency (GB4) | Potency (HB3) | Potency (ICS) | Potency (JCK) | Potency (N140) | Potency (P93_24) | Potency (P94_40) | Potency (PAD) | Potency (PC15) | Potency (PC26) | Potency (PC49) | Potency (SC27B) | Potency (TAB109) | Potency (TAB113) | Potency (TAB165) | Potency (W2) | max response (KB-3-1) 1.75% and -7.15%

CC[C@H]1OC(=O)[C@H](C)[C@@H](O[C@H]2C[C@@](C)(OC)[C@@H](O)[C@H](C)O2)[C@H](C)[C@@H](O[C@@H]2O[C@H](C)C[C@H](N(C)C)[C@H]2O)[C@](C)(O)C[C@@H](C)C(=O)[C@H](C)[C@@H](O)[C@]1(C)O
inactive: max response (KB-3-1) 12% and -5.16%

CCCCCC[C@@H](O)C/C=C\CCCCCCCC(=O)O
inactive: Potency (GB4) | Potency (HB3) | Potency (ICS) | Potency (JCK) | Potency (N140) | Potency (P93_24) | Potency (P94_40) | Potency (PAD) | Potency (PC15) | Potency (PC26) | Potency (PC49) | Potency (SC27B) | Potency (TAB109) | Potency (TAB113) | Potency (TAB165) | Potency (W2) | max response (KB-3-1) -2.77% and 6.21% and -9.38%

CN(C)c1ccc(N=NS(=O)(=O)O)cc1
inactive: max response (HaCat) -1.75% | max response (KB-3-1) -10.4%

Oc1c(Br)cc(Br)c2cccnc12
inactive: Potency (GB4) | Potency (HB3) | Potency (JCK) | Potency (N140) | Potency (P93_24) | Potency (P94_40) | Potency (PAD) | Potency (PC15) | Potency (PC26) | Potency (PC49) | Potency (SC27B) | Potency (TAB109) | Potency (W2)

CCCCCCOc1ccccc1C(N)=O
inactive: Potency (GB4) | Potency (HB3) | Potency (ICS) | Potency (JCK) | Potency (N140) | Potency (P93_24) | Potency (P94_40) | Potency (PAD) | Potency (PC15) | Potency (PC26) | Potency (PC49) | Potency (SC27B) | Potency (TAB109) | Potency (TAB113) | Potency (TAB165) | Potency (W2) | max response (HaCat) -20.5% | max response (KB-3-1) 0.591%
